Results: PubChem BioAssay
“And” between values parts separate entries of the source, which are not always exact repeats. Identical values can stand only once. The source made the active and inactive calls.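 How the source made its calls, unless noted: active means compounds whose cell count with miR-34 switched on is under 0.7 times the count with it off; inactive means the rest.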

How the values were obtained:
[1] = P. berghei load reduction in hepatocytes – cell-based, HepG2, luciferase luminescence, HepG2 viability, primary screen (AID 624349; in the data active means parasite load remaining mostly below about 12%, no sharp cut-off; inactive means mostly above about 10%;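 further: 100% = mean of DMSO negative control wells on the same plate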); settings: P. berghei liver stage in HepG2, luciferase luminescence, concentration not given here; parasite load remaining: stronger effect = lower value; viability: measured here: HepG2 viability without parasites
[2] = viability loss with induced miR-34 in A549 – imaging, A549 dox-inducible miR-34, nuclei and caspase counts, primary screen (AID 1347080); settings: A549 miR-34 inducible, Hoechst nuclei count, 48 h
[3] = compounds altering viability of human ES cells (AID 493140; call rule not given here;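 further: cells exposed to compounds for four days before counting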); settings: human embryonic stem cell survival screen; stronger effect = higher value
[4] = chitosan synthesis blockers in C. neoformans – flow cytometry, Cibacron Brilliant Red staining (AID 1347148; call rule not given here;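 further: compound exposure lasted three days at 37 degrees C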); settings: Cryptococcus neoformans chitosan, stronger effect = lower value; at 10 µM unless noted
[5] = stronger effect = lower value, cell number ratio, induced over uninduced
[6] = measured here: relative caspase fold change +Dox/-Dox
[7] = measured here: total cells with miR-34 induction, stronger effect = lower value
[8] = measured here: total cells without miR-34 induction

Structure (SMILES)	parasite load remaining [1]	viability [1]	fold change [2, 5]	fold change [2, 6]	cell count [2, 7]	cell count [2, 8]	survival [3]	fold fluorescence [4]
CC/C=C\C/C=C\C/C=C\C/C=C\C/C=C\CCCC(=O)OCC	31% (inactive)	94%	1.01 (inactive)	1.98	11500	11400	–	–
CCCCC[C@H](O)/C=C/[C@@H]1[C@@H](CC(=O)CCCCC(=O)O)[C@@H](O)C[C@H]1O	–	–	0.992 (inactive) and 0.934 (inactive)	1.02 and 1.32	5930 and 6160	5980 and 6600	129 (inactive)	–
CC(C)=CCC/C(C)=C/CC1=C(C)C(=O)c2ccccc2C1=O	76.4% (inactive)	75.8%	0.983 (inactive)	0.847	6780	6900	–	–
CC(C)(C)NCC(O)COc1cccc2c1CC(O)C(O)C2 (centres undefined)	84.5% (inactive)	104%	0.89 (inactive)	1.39	8980	10100	–	–
COc1ccc(CC(C)(N)C(=O)O)cc1OC (centres undefined)	64.7% (inactive)	74.8%	0.962 (inactive)	0.938	9190	9550	17 (inactive)	–
C[C@H]1c2cccc(O)c2C(O)=C2C(=O)C3(O)C(O)=C(C(N)=O)C(=O)[C@@H](N(C)C)[C@@H]3[C@@H](O)[C@@H]21 (some centres undefined)	62.9% (inactive)	97.2%	0.641 (active)	1.76	4060	6330	3.25 (inactive)	–
S=C(NC1CCCCC1)N1CCC(C2C=NC=N2)CC1 (centres undefined)	49.2% (inactive)	96.4%	0.857 (inactive)	1.52	8240	9620	6.25 (inactive)	–
CC(=O)N[C@@H]1[C@@H](O[C@H](C)C(=O)O)[C@H](O)[C@@H](CO)O[C@@H]1O	112% (inactive)	105%	0.861 (inactive)	1.06	8610	10000	–	–
CCCCCCCC/C=C\CCCCCCCC(=O)OC[C@@H](O)COP(=O)(O)O	–	–	0.957 (inactive) and 0.893 (inactive)	1.42 and 0.522	6370 and 5350	6660 and 5990	57.2 (inactive)	–
CCCCC[C@H](O)/C=C/[C@@H]1[C@H]2C/C(=C/CCCC(=O)O)O[C@H]2C[C@H]1O	–	–	1.05 (inactive)	1.16 and 1.02	6320 and 6530	6040 and 6220	102 (inactive)	–
CC(=O)OCC(=O)[C@@]1(O)CC[C@H]2[C@@H]3CCC4=CC(=O)CC[C@]4(C)C3(F)C(=O)C[C@@]21C (some centres undefined)	49% (inactive)	46.2%	0.875 (inactive)	1.05	6080	6960	–	–
CC(C)(C)n1nc(Cc2cccc3ccccc23)c2c(N)ncnc21	40.9% (inactive)	75%	1.05 (inactive)	1.15	5260	5010	–	–
CCC(=O)O[C@H]1CCC2C3CCc4cc(O)ccc4C3CC[C@@]21C (some centres undefined)	105% (inactive) and 44.5% (inactive)	66.4% and 92.8%	0.912 (inactive)	2.49	10500	11500	–	–
CO[C@H]1CC(O[C@@H]2/C(C)=C/C[C@@H]3C[C@@H](C[C@]4(CC[C@H](C)[C@@H](C5CCCCC5)O4)O3)OC(=O)[C@@H]3C=C(C)/C(=N/O)[C@H]4OC/C(=C\C=C\[C@@H]2C)[C@]43O)O[C@@H](C)C1O (some centres undefined)	170% (inactive) and 47% (inactive)	86.8% and 106%	0.877 (inactive)	3.74	9710	11100	–	–
Clc1cnccn1	81.6% (inactive)	71.5%	0.949 (inactive)	0.524	9270	9770	4.25 (inactive)	–
C=C1CC[C@H](O)C/C1=C/C=C1\CCC[C@]2(C)[C@@H]([C@H](C)CC[C@@H](O)C(C)(C)O)CC[C@@H]12	–	–	1.03 (inactive)	1.15	5660	5500	80.4 (inactive)	–
C=C1C(c2ccc(C)cc2)=CCc2cc(C)cc(C)c21	–	–	0.866 (inactive)	0.886	1920	2210	98.5 (inactive)	–
CCOC(=O)Oc1c(OC)cc(C(=O)O[C@@H]2C[C@@H]3CN4CCc5c([nH]c6cc(OC)ccc56)[C@H]4C[C@@H]3[C@H](C(=O)OC)[C@H]2OC)cc1OC	-14.9% (active)	98.5%	0.795 (inactive)	2.41	6440	8100	–	–
CCCCCCCCCCCCCCC(F)C(=O)O (centres undefined)	–	–	0.989 (inactive) and 1.01 (inactive)	1.15 and 0.824	6040 and 6340	6110 and 6280	81.6 (inactive)	–

Structure (SMILES)	parasite load remaining [1]	viability [1]	fold change [2, 5]	fold change [2, 6]	cell count [2, 7]	cell count [2, 8]	survival [3]	fold fluorescence [4]
CCCCC[C@H](O)/C=C/[C@@H]1[C@H](C/C=C\CCCC(=O)O)[C@@H](O)C[C@H]1O	–	–	0.908 (inactive) and 0.973 (inactive)	1.37 and 1.68	6000 and 5340	6610 and 5490	105 (inactive)	–
Nc1ncnc2c1ncn2C1O[C@H](CO)[C@@H](O)[C@@H]1O (some centres undefined)	68.6% (inactive)	95.5%	0.85 (inactive)	1.24	7580	8920	–	–
CC(C)(CO)C(O)C(=O)NCCC(=O)O (centres undefined)	190% (inactive)	105%	0.839 (inactive)	0.783	8190	9770	–	–
O=C(O)CCC/C=C\C[C@H]1C(=O)C[C@@H](O)[C@@H]1/C=C/[C@@H](O)CCc1ccccc1	–	–	0.93 (inactive) and 0.922 (inactive)	1.16 and 1.61	5630 and 5680	6050 and 6160	102 (inactive)	–
CCCCCCCCCCCCCCC[C@@H](O)[C@@H](N)CO	–	–	0.968 (inactive)	1.46	5120	5290	56.7 (inactive)	–
Nc1ncnc2c1c(I)cn2[C@@H]1O[C@H](CO)[C@H](O)C1O (some centres undefined)	129% (inactive)	64.4%	1.01 (inactive)	0.838	1250	1240	–	–
CCC(=O)OC1(C(=O)CCl)[C@@H](C)C[C@H]2[C@@H]3CCC4=CC(=O)C=C[C@]4(C)[C@@]3(F)[C@@H](O)C[C@@]21C (some centres undefined)	141% (inactive)	94.7%	0.789 (inactive)	1.5	5850	7420	2.5 (inactive)	–
CC1(C)S[C@@H]2[C@H](NC(=O)[C@H](N)c3ccccc3)C(=O)N2[C@H]1C(=O)OC1OC(=O)c2ccccc21 (some centres undefined)	114% (inactive)	77.4%	0.95 (inactive)	0.554	8670	9130	7.92 (inactive)	–
CCCCC[C@H](O)CC[C@H]1[C@H](O)CC(=O)[C@@H]1CCCCCCC(=O)O	–	–	0.898 (inactive) and 0.911 (inactive)	0.955 and 1.31	5150 and 5260	5740 and 5770	89 (inactive)	–
C1CCC[C@H]2CCCN3CC[C@@H](CCCCCC[C@@H]4CCCN5CC[C@@H](CC1)O[C@@H]45)O[C@@H]23	–	–	–	–	–	–	–	6.06 [at 11.2 µM] (inactive)
C[C@@H]1C(=O)O[C@H]2CC34[C@H]5C[C@@H](C(C)(C)C)[C@]36[C@@H](OC(=O)[C@@H]6O)O[C@@]4(C(=O)O5)[C@]21O (some centres undefined)	93.7% (inactive)	99.1%	0.905 (inactive)	1.08	9000	9940	–	–
CO[C@H]1C[C@H](O[C@H]2[C@H](C)[C@@H](OC3O[C@H](C)C[C@H](N(C)C)[C@H]3OC(C)=O)[C@@H](C)C[C@]3(CO3)C(=O)[C@H](C)[C@@H](OC(C)=O)[C@@H](C)[C@@H](C)OC(=O)[C@@H]2C)O[C@@H](C)[C@@H]1OC(C)=O (some centres undefined)	45.4% (inactive) and 43.2% (inactive)	71.3% and 92%	0.885 (inactive)	2.77	11900	13400	–	–
Oc1cccc(-c2nc(N3CCOCC3)c3sccc3n2)c1	50.9% (inactive)	83.2%	0.851 (inactive)	0.61	2340	2750	–	–
CC[C@H]1/C=C(\C)C[C@@H](C)C[C@@H](OC)[C@@H]2O[C@](O)(C(=O)C(=O)N3CCCC[C@@H]3C(=O)O[C@@H](/C(C)=C/[C@H]3CC[C@H](O)[C@@H](OC)C3)[C@@H](C)[C@H](O)CC1=O)[C@@H](C)C[C@H]2OC	–	–	–	–	–	–	–	13.8 [at 63.1 µM] (inactive)
CN1CC[C@]23c4ccccc4N[C@H]1[C@]21CCN(C)[C@H]3Nc2ccccc21	122% (inactive)	96.8%	0.926 (inactive)	1.16	9800	10600	–	–
CCOCCOCCOCCOCCOCCOCCOCCOCCOCCO (tested in a mixture with another compound)	30.7% (inactive)	102%	0.959 (inactive)	1.63	11300	11800	–	–
OCCN1C[C@@H](O)[C@@H](O)C(O)C1CO (some centres undefined)	147% (inactive) and 57.2% (inactive)	86.4% and 111%	0.903 (inactive)	5.56	12600	14000	–	–
CC(=O)[C@@H]1[C@@H](C#N)C[C@@H]2[C@H]3CC=C4C[C@H](O)CC[C@@]4(C)[C@@H]3CC[C@]21C	–	–	–	–	–	–	–	3.64 [at 146.4 µM] (inactive)
C[C@H]1[C@H](C)CC[C@]2(C(=O)O[C@@H]3O[C@H](COC4O[C@H](CO)[C@@H](OC5O[C@@H](C)[C@H](O)[C@@H](O)[C@H]5O)[C@H](O)[C@H]4O)[C@@H](O)[C@H](O)[C@H]3O)CC[C@]3(C)C(=CC[C@@H]4[C@@]5(C)C[C@@H](O)[C@H](O)[C@@](C)(CO)C5CC[C@]43C)[C@H]12 (some centres undefined)	109% (inactive)	74.2%	0.957 (inactive)	0.577	8940	9340	–	–
